Data taken from the supplement of paper PMC11732987, “Enantioselective OTUD7B fragment discovery through chemoproteomics screening and high-throughput optimisation” (Communications Chemistry, 2025).

How the values were obtained:
Test in all cases: log2 ratio of Biotin-Ahx-Ub-VS probe labelling (fragment/DMSO); higher = less target engagement (more negative = stronger competition), active = hit call of the paper (q ≤ 0.05, log2 ratio ≤ -1)
Details in all cases: compound concentration: 200 uM; treatment time: 3 h
USP19 = target: T1, USP19 (UniProt O94966)
T1 sequence (whole entry): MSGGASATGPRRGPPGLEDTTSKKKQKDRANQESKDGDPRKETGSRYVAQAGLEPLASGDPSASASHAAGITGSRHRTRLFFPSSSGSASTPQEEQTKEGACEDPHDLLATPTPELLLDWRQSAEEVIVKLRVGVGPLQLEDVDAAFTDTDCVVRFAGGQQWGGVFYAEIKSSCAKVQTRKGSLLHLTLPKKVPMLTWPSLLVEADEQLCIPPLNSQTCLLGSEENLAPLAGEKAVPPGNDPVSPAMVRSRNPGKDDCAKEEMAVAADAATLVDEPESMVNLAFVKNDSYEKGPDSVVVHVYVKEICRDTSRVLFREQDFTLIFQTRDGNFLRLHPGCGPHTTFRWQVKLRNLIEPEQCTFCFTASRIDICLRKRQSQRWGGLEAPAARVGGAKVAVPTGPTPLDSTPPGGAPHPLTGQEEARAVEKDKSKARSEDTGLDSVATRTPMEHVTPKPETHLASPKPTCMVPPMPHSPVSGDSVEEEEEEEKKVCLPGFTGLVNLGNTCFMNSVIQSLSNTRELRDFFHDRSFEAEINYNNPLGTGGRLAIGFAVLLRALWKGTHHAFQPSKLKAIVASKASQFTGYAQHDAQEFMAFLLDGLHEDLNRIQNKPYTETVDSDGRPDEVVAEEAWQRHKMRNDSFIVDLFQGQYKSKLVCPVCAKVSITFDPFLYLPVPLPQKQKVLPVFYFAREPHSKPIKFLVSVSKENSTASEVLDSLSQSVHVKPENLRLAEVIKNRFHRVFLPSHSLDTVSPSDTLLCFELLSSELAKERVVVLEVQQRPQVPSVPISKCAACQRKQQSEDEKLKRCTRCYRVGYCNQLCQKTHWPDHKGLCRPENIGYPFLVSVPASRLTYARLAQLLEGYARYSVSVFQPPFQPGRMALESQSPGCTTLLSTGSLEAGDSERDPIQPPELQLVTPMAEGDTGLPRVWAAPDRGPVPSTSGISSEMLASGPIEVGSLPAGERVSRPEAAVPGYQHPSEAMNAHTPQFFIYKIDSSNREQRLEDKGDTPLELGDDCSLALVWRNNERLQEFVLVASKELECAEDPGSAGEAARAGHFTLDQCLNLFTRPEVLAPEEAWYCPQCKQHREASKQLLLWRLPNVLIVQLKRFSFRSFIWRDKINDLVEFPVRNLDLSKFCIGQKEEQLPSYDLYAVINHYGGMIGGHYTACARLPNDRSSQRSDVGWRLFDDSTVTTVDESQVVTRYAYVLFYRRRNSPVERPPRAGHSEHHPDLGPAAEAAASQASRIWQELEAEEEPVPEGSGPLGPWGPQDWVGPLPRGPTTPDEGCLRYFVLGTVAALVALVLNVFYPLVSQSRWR
Outline: (§1)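 Labelled DUBs from HEK293T lysate were NeutrAvidin-enriched, digested with LysC and trypsin, and run by diaPASEF LC-MS/MS. Before that, each 495 µg sample in Tris/CHAPS/IGEPAL buffer with protease inhibitors was treated in triplicate with fragment at 200 µM or vehicle for 3 h, then with Biotin-Ahx-Ub-VS at 0.5 µM final for 1 h. Values are average log2 ratios of fragment over vehicle by unpaired t-test, based on global-median-normalised Spectronaut label-free quantities from proteins with ≥2 unique peptides.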

USP22 = target: T2, USP22 (UniProt Q9UPT9)
T2 sequence (whole entry): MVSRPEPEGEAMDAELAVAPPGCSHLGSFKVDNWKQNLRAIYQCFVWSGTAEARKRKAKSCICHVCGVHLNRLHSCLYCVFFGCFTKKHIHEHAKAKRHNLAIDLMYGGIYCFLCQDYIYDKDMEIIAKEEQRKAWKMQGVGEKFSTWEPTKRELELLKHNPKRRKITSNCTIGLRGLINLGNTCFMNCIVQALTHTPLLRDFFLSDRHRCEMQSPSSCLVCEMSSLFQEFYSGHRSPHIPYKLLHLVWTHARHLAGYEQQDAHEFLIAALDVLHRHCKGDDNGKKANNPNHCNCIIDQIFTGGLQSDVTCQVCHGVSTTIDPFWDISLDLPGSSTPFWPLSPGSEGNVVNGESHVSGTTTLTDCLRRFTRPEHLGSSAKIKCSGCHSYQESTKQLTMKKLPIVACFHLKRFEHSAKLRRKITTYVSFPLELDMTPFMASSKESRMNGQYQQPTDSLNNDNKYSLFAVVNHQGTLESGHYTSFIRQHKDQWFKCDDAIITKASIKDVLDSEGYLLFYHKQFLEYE
Outline: as §1

USP24 = USP24 (UniProt Q9UPU5)
Outline: as §1

USP25 = target: T3, USP25 (UniProt Q9UHP3)
T3 sequence (whole entry): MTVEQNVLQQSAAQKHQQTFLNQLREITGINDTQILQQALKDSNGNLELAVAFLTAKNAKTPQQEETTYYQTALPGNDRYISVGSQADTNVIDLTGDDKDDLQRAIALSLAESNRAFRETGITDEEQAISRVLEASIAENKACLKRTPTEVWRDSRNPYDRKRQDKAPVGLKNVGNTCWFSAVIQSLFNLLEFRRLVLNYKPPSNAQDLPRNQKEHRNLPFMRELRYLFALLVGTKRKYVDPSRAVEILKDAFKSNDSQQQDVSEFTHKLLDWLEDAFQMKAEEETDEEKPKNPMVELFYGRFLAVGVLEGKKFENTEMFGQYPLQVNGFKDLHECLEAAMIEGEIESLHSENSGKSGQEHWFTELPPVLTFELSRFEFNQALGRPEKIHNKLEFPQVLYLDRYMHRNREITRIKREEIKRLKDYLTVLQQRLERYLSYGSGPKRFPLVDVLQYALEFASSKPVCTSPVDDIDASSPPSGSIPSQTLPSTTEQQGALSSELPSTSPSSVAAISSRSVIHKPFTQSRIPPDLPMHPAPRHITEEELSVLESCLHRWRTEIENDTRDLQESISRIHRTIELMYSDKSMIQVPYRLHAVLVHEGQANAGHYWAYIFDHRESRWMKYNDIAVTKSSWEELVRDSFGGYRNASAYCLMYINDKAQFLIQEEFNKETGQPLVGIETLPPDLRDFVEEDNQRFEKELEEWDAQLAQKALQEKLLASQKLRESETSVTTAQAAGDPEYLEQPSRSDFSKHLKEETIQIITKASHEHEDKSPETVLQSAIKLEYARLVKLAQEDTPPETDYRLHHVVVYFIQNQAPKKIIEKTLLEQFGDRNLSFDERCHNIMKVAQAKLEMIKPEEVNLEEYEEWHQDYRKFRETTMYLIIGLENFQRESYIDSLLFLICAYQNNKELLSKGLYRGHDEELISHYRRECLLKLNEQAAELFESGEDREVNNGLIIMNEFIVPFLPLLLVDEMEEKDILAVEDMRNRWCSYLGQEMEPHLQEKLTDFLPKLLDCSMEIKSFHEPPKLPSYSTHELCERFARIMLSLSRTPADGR
Outline: as §1

USP28 = target: T4, USP28 (UniProt Q96RU2)
T4 sequence (whole entry): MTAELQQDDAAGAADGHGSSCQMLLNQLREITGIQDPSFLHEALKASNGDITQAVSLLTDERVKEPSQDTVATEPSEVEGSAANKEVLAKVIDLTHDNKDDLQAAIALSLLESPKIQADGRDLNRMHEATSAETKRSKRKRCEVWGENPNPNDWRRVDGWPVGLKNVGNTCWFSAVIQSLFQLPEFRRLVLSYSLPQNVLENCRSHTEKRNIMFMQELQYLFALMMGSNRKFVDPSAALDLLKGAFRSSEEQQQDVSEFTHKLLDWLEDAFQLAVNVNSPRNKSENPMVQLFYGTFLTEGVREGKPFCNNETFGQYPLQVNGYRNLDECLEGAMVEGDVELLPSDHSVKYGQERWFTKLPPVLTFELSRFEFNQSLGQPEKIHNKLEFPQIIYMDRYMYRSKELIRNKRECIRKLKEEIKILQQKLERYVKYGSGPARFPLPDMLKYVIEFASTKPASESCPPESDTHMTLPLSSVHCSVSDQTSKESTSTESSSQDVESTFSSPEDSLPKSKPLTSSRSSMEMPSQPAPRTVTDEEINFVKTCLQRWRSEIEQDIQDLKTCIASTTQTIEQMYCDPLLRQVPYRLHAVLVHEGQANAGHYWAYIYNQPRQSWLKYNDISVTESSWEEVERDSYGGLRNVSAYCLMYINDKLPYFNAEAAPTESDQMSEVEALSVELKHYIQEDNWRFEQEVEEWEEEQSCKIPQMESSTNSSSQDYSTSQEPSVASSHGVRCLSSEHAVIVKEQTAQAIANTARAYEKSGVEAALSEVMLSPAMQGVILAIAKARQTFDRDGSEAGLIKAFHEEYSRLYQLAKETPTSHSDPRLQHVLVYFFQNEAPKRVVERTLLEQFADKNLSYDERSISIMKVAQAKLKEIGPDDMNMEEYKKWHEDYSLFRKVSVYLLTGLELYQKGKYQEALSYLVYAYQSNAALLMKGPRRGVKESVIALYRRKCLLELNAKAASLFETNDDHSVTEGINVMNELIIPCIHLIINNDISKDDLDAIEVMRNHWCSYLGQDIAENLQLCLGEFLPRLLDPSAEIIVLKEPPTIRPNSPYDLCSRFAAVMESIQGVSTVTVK
Outline: as §1

Measured: log2 ratio of Biotin-Ahx-Ub-VS probe labelling

Sequence of USP24 (Q9UPU5 whole entry): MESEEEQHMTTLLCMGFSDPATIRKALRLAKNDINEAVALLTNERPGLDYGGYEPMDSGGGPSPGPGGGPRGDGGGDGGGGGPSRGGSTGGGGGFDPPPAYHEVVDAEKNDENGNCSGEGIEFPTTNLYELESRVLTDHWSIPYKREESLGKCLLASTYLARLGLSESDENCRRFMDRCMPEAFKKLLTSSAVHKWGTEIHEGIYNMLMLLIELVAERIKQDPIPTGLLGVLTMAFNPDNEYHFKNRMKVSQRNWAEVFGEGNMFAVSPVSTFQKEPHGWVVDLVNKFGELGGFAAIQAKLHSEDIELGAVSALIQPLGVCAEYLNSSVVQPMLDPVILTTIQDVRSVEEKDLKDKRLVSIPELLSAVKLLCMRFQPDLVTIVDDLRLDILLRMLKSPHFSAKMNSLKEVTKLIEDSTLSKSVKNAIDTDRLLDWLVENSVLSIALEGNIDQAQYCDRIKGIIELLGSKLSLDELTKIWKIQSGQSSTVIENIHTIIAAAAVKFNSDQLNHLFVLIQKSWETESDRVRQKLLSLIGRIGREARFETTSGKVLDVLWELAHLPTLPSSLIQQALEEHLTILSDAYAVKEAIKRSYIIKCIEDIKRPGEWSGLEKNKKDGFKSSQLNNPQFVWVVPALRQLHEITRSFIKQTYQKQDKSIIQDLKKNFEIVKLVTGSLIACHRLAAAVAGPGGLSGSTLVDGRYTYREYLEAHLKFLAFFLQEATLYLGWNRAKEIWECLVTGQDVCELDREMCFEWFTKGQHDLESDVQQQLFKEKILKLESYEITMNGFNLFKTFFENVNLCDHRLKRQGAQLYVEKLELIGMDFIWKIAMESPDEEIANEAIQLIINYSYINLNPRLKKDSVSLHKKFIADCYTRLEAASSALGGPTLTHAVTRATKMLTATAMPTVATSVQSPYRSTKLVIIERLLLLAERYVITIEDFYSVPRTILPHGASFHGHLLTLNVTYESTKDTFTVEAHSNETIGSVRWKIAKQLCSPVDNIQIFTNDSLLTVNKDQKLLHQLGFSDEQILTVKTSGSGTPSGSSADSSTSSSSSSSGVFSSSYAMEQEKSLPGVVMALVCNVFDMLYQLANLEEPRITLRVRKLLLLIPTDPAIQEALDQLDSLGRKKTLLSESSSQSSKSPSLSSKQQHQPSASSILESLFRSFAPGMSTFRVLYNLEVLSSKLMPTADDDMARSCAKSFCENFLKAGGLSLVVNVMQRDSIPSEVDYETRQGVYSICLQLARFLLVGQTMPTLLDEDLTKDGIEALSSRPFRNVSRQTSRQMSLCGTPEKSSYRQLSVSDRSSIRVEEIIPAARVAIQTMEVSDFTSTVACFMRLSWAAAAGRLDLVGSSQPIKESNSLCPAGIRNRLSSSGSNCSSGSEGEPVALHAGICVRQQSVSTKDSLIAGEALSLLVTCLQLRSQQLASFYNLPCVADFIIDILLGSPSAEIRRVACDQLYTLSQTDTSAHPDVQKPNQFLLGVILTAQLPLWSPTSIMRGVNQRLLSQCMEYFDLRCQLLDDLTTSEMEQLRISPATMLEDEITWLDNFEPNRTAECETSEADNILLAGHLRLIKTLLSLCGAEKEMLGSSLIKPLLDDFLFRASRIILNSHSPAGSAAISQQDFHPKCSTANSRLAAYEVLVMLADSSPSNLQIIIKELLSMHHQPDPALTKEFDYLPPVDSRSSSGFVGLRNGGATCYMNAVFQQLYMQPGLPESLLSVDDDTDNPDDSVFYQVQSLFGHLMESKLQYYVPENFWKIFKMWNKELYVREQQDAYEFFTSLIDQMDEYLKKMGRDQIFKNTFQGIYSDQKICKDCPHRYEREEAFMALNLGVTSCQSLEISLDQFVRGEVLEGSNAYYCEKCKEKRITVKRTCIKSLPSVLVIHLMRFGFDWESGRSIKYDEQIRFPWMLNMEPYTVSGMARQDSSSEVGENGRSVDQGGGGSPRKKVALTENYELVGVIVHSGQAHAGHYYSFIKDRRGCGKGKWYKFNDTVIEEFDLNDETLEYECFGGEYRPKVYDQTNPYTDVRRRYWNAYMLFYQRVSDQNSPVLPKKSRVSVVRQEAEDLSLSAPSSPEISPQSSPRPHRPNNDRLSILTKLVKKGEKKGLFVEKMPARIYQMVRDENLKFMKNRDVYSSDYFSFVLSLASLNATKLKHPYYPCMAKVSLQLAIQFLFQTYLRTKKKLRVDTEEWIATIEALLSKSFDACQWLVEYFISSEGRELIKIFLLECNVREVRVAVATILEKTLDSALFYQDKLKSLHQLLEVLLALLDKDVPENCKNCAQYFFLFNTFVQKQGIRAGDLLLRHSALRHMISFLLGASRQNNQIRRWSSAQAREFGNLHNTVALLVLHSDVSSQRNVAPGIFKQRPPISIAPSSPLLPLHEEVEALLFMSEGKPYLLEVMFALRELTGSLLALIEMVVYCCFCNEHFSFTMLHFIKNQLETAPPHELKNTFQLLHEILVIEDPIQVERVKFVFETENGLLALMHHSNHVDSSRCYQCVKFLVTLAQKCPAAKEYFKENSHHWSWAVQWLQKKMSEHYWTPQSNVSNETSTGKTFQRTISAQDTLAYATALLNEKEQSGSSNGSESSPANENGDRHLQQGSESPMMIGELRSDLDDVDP

O=C(CN1CCN(C(=O)CCl)CC1)Nc1cccc(F)c1
inactive: USP19 -0.265 | USP22 0.00778 | USP24 -0.335 | USP25 -0.473 | USP28 -0.428
